# Assay outcomes: PubChem, National Center for Advancing Translational Sciences (NCATS)
# Many of the other results were omitted from the sample, so hits are more common in it than they were.
# CRE-bla Fsk: alters forskolin-stimulated CRE reporter signaling in CHO cells; CHO CRE-bla reporter (cAMP response element driving beta-lactamase), forskolin EC10, beta-lactamase ratio; Potency, µM (titrated, usually from 38.2 µM), without a hit: top-dose activity change, negative = inhibition, hits mostly activators; 71,000 compounds, 2.5% hits; AID 662; active = well fitted activation curve with a large enough effect in the signal ratio, with a control signal flat, not every such curve was filed as active; inconclusive = small, poorly fitted or top-dose-only effect, or effect the other way, or a change in a side signal; the % refers to the signal ratio; note: potency is the fitted concentration of half-maximal effect; % of control where 0% means no effect
#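 Using CellSensor CRE-bla CHO cells in Opti-MEM with 0.5% dialyzed FBS, compounds were titrated with EC10 NKH 477 for 3 h at 37 °C. CCF4 ratio (460/530 nm) gave %Activity; AC50 derived.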
# Imprint erasure: induces erasure of genomic imprints in mouse ES cells | mouse ES Peg3-LacZ reporter, beta-gal luminescence, 40 h | Potency, µM (top dose mostly 60.7 µM), for inactives: at the highest dose activity change, positive = activation, actives largely listed as activators | 110,000 compounds, 0.02% hits; note: potency is the fitted concentration of half-maximal effect
#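 Imprint erasure is scored as LacZ activity from the silenced maternal Peg3 allele in feeder-free female ES cells cultured 40 h with LIF. Luminescence is normalized to in-plate negative controls and fitted to the Hill equation.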
# HBB splicing: alters splicing of the hemoglobin beta chain | HBB splicing reporter cell assay, activation; EGFP reporter with mutant IVS2-654 intron; response scale: normalised to 500 nM splice-correcting PNA | 65,000 compounds, 0.06% hits | Potency, µM (series often up to 46.1 µM), for inactives: top-dose activation, most hits filed as activators | AID 925; note: potency is the fitted concentration of half-maximal effect; 0% is about no effect
#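 Compounds were applied for 2 days to HeLa EGFP-654 cells, 500/well in Optimem with 2% FCS. The reporter's EGFP is disrupted by mis-splicing of beta-globin intron IVS2-654. Readout: summed well GFP fluorescence from 488 nm laser scanning; reference was 500 nM antisense […] 654 PNA.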
# IkB sig inh: IkB pathway inhibition in ABC-DLBCL cells; ABC-DLBCL IkBa-CBG/CBR dual luciferase ratio, 4 h; response scale: scaled: untreated 0%, proteasome inhibitor 100%; Potency, µM (top dose mostly 57.1 µM), inactives show at the top dose IkBa stabilization activation; 110,000 compounds, 0.04% hits; active = well fitted curve in the direction sought with a large enough effect in the signal ratio, not every such curve was filed as active; inconclusive = small, poorly fitted or top-dose-only effect, or a change in a side signal; the % refers to the signal ratio;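 note: potency is the fitted concentration of half-maximal effect; the direction sought is a rising ratio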
#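 In this assay, an IκBα–CBG68 fusion accumulates when IKK-driven degradation is blocked; native CBR normalizes for cell number. OCI-Ly3 cells were treated 4 h with compound and doxycycline, then green and red light read after Chroma-Glo addition.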
# GFP derepression: derepresses silenced GFP locus in mouse C127i cells | mouse C127i GFP locus derepression, cytometry, 30 h | Potency, µM (top dose mostly 46.1 µM), for the others: at the top dose GFP derepression (activation) | 68,000 compounds, 0.09% hits | AID 597; note: % of control where 0% means no effect
#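 Read-out is the number of GFP-positive cells, scored as fluorescent objects 20 to 120 um wide, reflecting derepression of a silenced CMV-GFP reporter in murine C127i cells after 30 h compound exposure at 37 C.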
# * hit, by the source's call; ? = inconclusive; / = no result shown; ! = not confirmed by another sample; [ ] = remark or other dose. Unless noted, calls come from the whole dose curve; as a rule, active = well fitted curve in the direction sought with a large enough effect; inconclusive = small, poorly fitted or top-dose-only effect, or another doubt; inactive = no such curve, though single readings can be large; an effect the other way counts as inactive or inconclusive.
SMILES,CRE-bla Fsk,Imprint erasure,HBB splicing,IkB sig inh,GFP derepression
O=C(Nc1ccc2nc3n(c(=O)c2c1)CCCCC3)c1ccccn1,13µM*,-65%,-1%,2%,0%
COC(=O)c1sccc1NC(=O)c1ccc2c(c1)OCO2,?,-18%,0%,-4%,-2%
CC(C)c1ccc(Cn2ccc3c4c(N)nc(NC5CC5)nc4ccc32)cc1,13µM*,-26%,/,0%,0%
CCOC(=O)c1c(NC(=O)Cc2cccs2)sc(C(=O)N2CCCCC2)c1C,2µM*,-19%,0%,-2%,-3%
Cc1cnc(N)c2c(=O)oc3ccccc3c12,13µM*,-5%,0%,0%,/
COc1ccccc1N1CCN(C(=O)Cn2c(=O)nc(-c3ccccc3)c3ccccc32)CC1,/,-6%[10.9 µM],/,?,/
CCCN(CCC)C(=O)CSc1nc2n[nH]c(C)c2c(=N)n1-c1ccc(OCC)cc1,2.5µM*,-6%,1%,?,-1%
Cc1cccn2c(=O)c3cc(C(N)=S)c(=N)n(CCCOC(C)C)c3nc12,/,/,/,/,-2%[20.6 µM]
CCOC(=O)c1cc(-c2ccncc2)nc2c1c(C)nn2-c1ccccn1,3.2µM*,20%,0%[57.5 µM],1%,-1%
Cc1ccccc1Cn1cnc2c(cnn2C(C)(C)C)c1=O,13µM*,-21%,-1%,1%,2%
Cc1ccccc1CNC(=O)c1ccc2nc(SCc3ccc(F)cc3)n(C)c2c1,/,-16%[10.9 µM],/,2%,/
CC(=O)c1ccc(Nc2nc(C)nc3c2oc2ccccc23)cc1,2µM*,-4%,-5%[0.369 µM],0%,1%
COc1cc2nc(=S)n3[nH]c(CCn4nc(C)cc4C)nc3c2cc1OC,?,-23%,-1%,1%,10µM*
c1ccc(C2=Nn3c(nnc3-c3ccncc3)SC2)cc1,?,28%,4%[1.84 µM],-1%,3%
Cc1ccc(-n2ncc(C(=O)Nc3ccc4c(c3)OCCO4)c2C2CCN(C(=O)OC(C)(C)C)CC2)cc1C,/,-6%[10.9 µM],/,?,/
Cc1ccc2c(CNCc3ccc(C)o3)c(C(=O)O)n(Cc3ccccc3C)c2c1,/,28%[10.9 µM],/,?,/
CCc1nc(N2CCN(C(=O)c3ccco3)CC2)c2oc3ccccc3c2n1,3.2µM*,-19%,1%[57.5 µM],?,2%
CC(=O)c1ccc(NC(=O)CSc2nc(C3CCCC3)nc3c2c(=O)n(C)c(=O)n3C)cc1,/,-10%[10.9 µM],/,?,/
Cc1ccc(CNC(=O)C2CCN(S(=O)(=O)c3cc(-c4noc(C)n4)ccc3C)CC2)cc1,/,-13%[10.9 µM],/,0%,/
CCOc1ccccc1Nc1nc2ccccc2n2cnnc12,?,22%,-1%,0%,-3%
Cc1cccc(C(=O)NCC(c2ccc3c(c2)OCO3)N2CCOCC2)c1 (centres undefined),/,14%[10.9 µM],/,-1%,/
COc1ccc(Nc2nc(N)nc(C(F)(F)F)n2)c(OC)c1,13µM*,-19%,-2%,-1%,0%
CCCN(CCC)c1nc(C)cc(C(C#N)c2nc3ccccc3o2)n1 (centres undefined),1.6µM*,-4%,-2%,0%,1%
Cc1nn(C)cc1CN(C)C(=O)c1cc2nc(-c3ccco3)cc(C(F)(F)F)n2n1,13µM*,-12%,0%[57.5 µM],-1%,2%
COC(=O)c1ccccc1NC(=O)c1sc(N)nc1C,16µM*,-12%,1%[0.369 µM],-2%,2%
SMILES,CRE-bla Fsk,Imprint erasure,HBB splicing,IkB sig inh,GFP derepression
O=C(Cn1nc(C(F)(F)F)c2c1CCCC2)Nc1ccc(F)c(Cl)c1,/,20%[10.9 µM],/,?,/
COc1cccc(CNC(=O)CCc2c(C)c3cc4c(C)coc4cc3oc2=O)c1,/,-6%[10.9 µM],/,?,/
CCc1ccc(CNC(=O)CN2C(=O)CCn3nc(-c4cn(C)c5ccccc45)cc32)cc1,/,10%[10.9 µM],/,?,/
COc1cc(C(=O)Nc2c(-c3ccccn3)c(=O)c3ccccc3n2C)cc(OC)c1OC,0.16µM*,5%,0%,0%,3%
COc1cccc(Cn2c(=O)c(-c3cccc(C#N)c3)nc3cnc(OC)nc32)c1,?,2%,1%,-1%[11.4 µM],5%[9.22 µM]
COc1ccc(C)cc1N(C)C(=O)c1sc2nc3n(c(=O)c2c1C)CCCCC3,/,-12%[10.9 µM],/,-2%,/
COc1ccccc1NC(=O)c1cn(C)c(=O)c2cc(OC)c(OC)cc12,?,7%,8%,-1%,0%
COc1ccc(-c2ccc(=O)n(Cc3cc(=O)n4ccccc4n3)n2)cc1,10µM*,-16%,-1%,-1%,5%
CSc1ccc(CNC(=O)CN2C(=O)C3CCCCN3c3ccc(C(=O)N4CCCC4)cc32)cc1 (centres undefined),/,7%[10.9 µM],/,-1%,/
Cc1c(C(=O)OC2CCCC2)[nH]c2c1C(=O)CC(c1ccco1)C2 (centres undefined),0.5µM*,-25%,-1%,?,-2%
CN(C)c1nc(N)nc(Cn2ccnc2)n1,6.3µM*,-3%,0%,-6%,-3%
CCCCOCCCn1c(-c2ccco2)nc2nc3ccccc3nc21,13µM*,-28%,?,?,2%
O=C1OC(=O)[C@@H]2[C@@H]1[C@@H]1CC[C@H]2O1,3.2µM*!,/,0%,?,-5%[9.22 µM]
Cc1csc2nc(CSc3nncn3-c3ccccc3)c(Br)n12,?,-10%,1%[0.369 µM],0%,-2%
Cc1cc2ccccc2n1CCNC(=O)C1CCCC1,-23%,9%,1%,0%,4%
Cc1noc(C)c1CSc1nc2sc(C)c(C)c2c(=O)n1C1CCCC1,2µM*,-4%,-1%,1%,1%
Cn1cccc1C(=O)Nc1nc(-c2ccccn2)cs1,13%,-84%,0%[57.5 µM],?,?
CCOc1ccc2nc(NC(=O)Cn3cnc4c3c(=O)n(C)c(=O)n4C)sc2c1,?,-19%,0%,-5%,-1%
CCOC(=O)COc1cccc2c(=O)n(CC(=O)N3CCc4ccccc43)ccc12,1%,-10%,0%,2%,/
COc1ccc(-c2c(NC(C)=O)n(C)c3ccccc3c2=O)cc1,0%,-28%,-1%,?,7%
CCC(C)Nc1nc2c(c(=O)[nH]c(=O)n2C)n1Cc1ccc(F)cc1 (centres undefined),/,-3%[10.9 µM],/,3%,/
COc1ccc(OC)c(C2=Nn3c(nnc3-c3cccc(OC(C)C)c3)SC2)c1,1.3µM*,-19%,2%[57.5 µM],-1%,-6%
COc1cc(C(=O)NCCc2nc3ccccc3n2C)cc(OC)c1OC,6.3µM*,-12%,-1%,1%,-1%
COc1cccc(Cn2c(=O)c(C)nc3cnc(Nc4cccc(OC)c4)nc32)c1,?,?,0%,-4%[11.4 µM],2%[9.22 µM]
COc1ccc(C2=NOC(C(=O)Nc3cc(Br)ccc3O)C2)cc1OC (centres undefined),16µM*,-13%,3%,?,0%
CCOC(=O)c1c(C)nc2ncccn12,?,3%,0%,-2%,-1%
COc1ccccc1-c1nnc2sc(-c3ccc(N(C)C)cc3)nn12,0.4µM*,-26%,1%,-2%,3%
CC(C)Cn1c(-c2cccs2)nc2nc3ccccc3nc21,13µM*,-7%,3%[0.369 µM],0%,0%
C=CCc1c(C)nc(SCc2nc3ccccc3c(=O)[nH]2)[nH]c1=O,10µM*,-3%,0%[9.22 µM],?,-2%
